A number with no mark means an inactive call.
System: Caenorhabditis elegans L1 (N2)
Assay: survival and reproduction score of C. elegans L1 (0: 0-10 living worms, 1: 11-20, 2: 21-50, 3: >50, 4: overgrown) (score 0-4); higher = more worms, less nematicidal, active = 1 or less; extreme values may be limits of the assay
Settings: 60 µM; 6 days; temperature: 20 °C
Outline: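 Worm survival and reproduction were recorded as an ordinal score of living worms per well, read under a dissection microscope. Each 96-well well held about 20 synchronized C. elegans N2 L1s with E. coli HB101 in liquid NGM and compound at 60 µM final (0.6% v/v DMSO), sealed and shaken at 200 rpm, 20 °C, for 6 days. Scores ranged from 0 (0–10 worms) to 4 (overgrown, starved) and were the mean of two biological replicates.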

| SMILES | survival and reproduction score |
| --- | --- |
| Cc1ccccc1CSc1nnc(-c2ccco2)o1 | 0 (active) |
| CC(C)(C)NC(=O)c1ccccc1-c1nc(-c2ccccc2)no1 | 4 |
| COc1ccccc1-c1nc(-c2ccc(Cl)cc2)no1 | 4 |
| COc1cccc(-c2nnc(SCc3ccccc3C)o2)c1 | 4 |
| Cc1ccc(-c2nc(-c3ccccn3)no2)cc1C | 3.5 |
| CCCCC(=O)Nc1ccccc1-c1nc(-c2ccccn2)no1 | 4 |
| Brc1ccc(CSc2nnc(-c3ccco3)o2)cc1 | 0 (active) |
| COc1cccc(-c2nnc(SCC(=O)Nc3cccc(C(F)(F)F)c3)o2)c1 | 4 |
| COc1ccc(Cl)cc1-c1noc(-c2ccc(Cl)cc2)n1 | 4 |
| CCN(C(=O)CSc1nnc(-c2ccncc2)o1)c1ccccc1 | 4 |
| Cc1nc(CSc2nnc(-c3ccc(Cl)cc3)o2)cs1 | 4 |
| COc1ccc(NC(=O)CSc2nnc(-c3ccc(Br)cc3)o2)cc1 | 4 |
| Cc1cc(Cl)ccc1NC(=O)CSc1nnc(-c2ccncc2)o1 | 4 |
| Ic1ccccc1-c1nc(-c2cccnc2)no1 | 3.5 |
| FC(F)(F)c1cccc(-c2noc(-c3cccnc3)n2)c1 | 1 (active) |
| O=C(CSc1nnc(-c2ccco2)o1)Nc1cccc(C(F)(F)F)c1 | 4 |
| CCc1cccc(C)c1NC(=O)CSc1nnc(-c2ccccc2)o1 | 4 |
| Brc1ccc(OCc2nc(-c3cccnc3)no2)cc1 | 4 |
| Cc1ccc(-c2noc(CSc3nc4ccccc4[nH]3)n2)cc1 | 4 |
| CC1CCN(C(=O)CSc2nnc(-c3cc4ccccc4o3)o2)CC1 | 4 |
| CC(C)c1ccc(OCc2nc(-c3ccccn3)no2)cc1 | 4 |
| Clc1ccccc1-c1nc(-c2ccc3c(c2)OCO3)no1 | 4 |
| O=C(CSc1nnc(-c2ccc(Cl)cc2)o1)Nc1nccs1 | 4 |
| Cc1ccc(SCc2nc(-c3ccc(C)cc3)no2)cc1 | 4 |
| Cc1cccc(-c2noc(-c3ccccc3F)n2)c1 | 4 |
| CCc1nc(-c2ccc(-c3ccccc3)nc2OC)no1 | 4 |

| SMILES | survival and reproduction score |
| --- | --- |
| Cc1ccc(-c2noc(-c3ccccc3C)n2)cc1 | 0 (active) |
| COc1nc(-c2ccccc2)ccc1-c1noc(C(C)C)n1 | 4 |
| COc1ccc(CCC(=O)Nc2ccc(-c3noc(COc4ccccc4C)n3)cc2)cc1 | 4 |
| O=C(CSc1nnc(-c2ccncc2)o1)Nc1cc(C(F)(F)F)ccc1Cl | 4 |
| Brc1ccc(OCc2nc(-c3ccc4c(c3)OCO4)no2)cc1 | 4 |
| Cc1cccc(-c2noc(-c3ccc4c(c3)OCO4)n2)c1 | 4 |
| COc1cccc(-c2noc(COc3ccc(Br)cc3)n2)c1 | 4 |
| Cc1ccc(-c2noc(CSc3nc(C)cc(C)n3)n2)cc1 | 4 |
| O=C(CSc1nnc(-c2cccc(Br)c2)o1)Nc1ccccn1 | 4 |
| COc1ccc(-c2noc(CSc3nc(C)cc(C)n3)n2)cc1 | 4 |
| O=C(Nc1cccc(-c2noc(COc3ccccc3)n2)c1)c1cccs1 | 4 |
| Clc1ccc(-c2nc(-c3cccnc3)no2)c(Cl)c1 | 2 |
| COc1cccc(-c2noc(COc3cccc(C)c3)n2)c1 | 4 |
| COc1ccc(Cl)cc1-c1noc(COc2ccc(Cl)cc2)n1 | 4 |
| Cc1cc(C)c(CSc2nnc(-c3ccccc3)o2)c(C)c1 | 4 |
| CC(C)(Oc1ccc(Cl)cc1)c1nc(-c2ccncc2)no1 | 0.5 (active) |
| Cc1ccccc1OCc1nc(-c2ccc(F)cc2)no1 | 4 |
| COc1ccc(-c2nnc(SCC(=O)c3ccccc3)o2)cc1 | 4 |
| Brc1ccc(-c2noc(-c3cccs3)n2)o1 | 0 (active) |
| O=C(CSc1nnc(-c2ccccc2)o1)NCc1ccccc1 | 4 |
| O=C(CSc1nnc(-c2ccc(Cl)cc2Cl)o1)Nc1ccccn1 | 4 |
| Cc1cccc(-c2nnc(SCC(=O)NC(C)c3ccccc3)o2)c1 (configuration not stated) | 4 |
| Cc1ccc(OCc2nc(-c3ccccc3)no2)cc1C | 4 |
| N#Cc1ccc(OCc2nc(-c3ccc(Br)o3)no2)cc1 | 4 |
| O=C(CSc1nnc(-c2ccc(Cl)cc2Cl)o1)N1CCCCC1 | 4 |
| CCc1nnc(NC(=O)CSc2nnc(-c3cccc(C)c3)o2)s1 | 4 |

| SMILES | survival and reproduction score |
| --- | --- |
| COc1ccc(-c2noc(-c3ccc(C)c(Cl)c3)n2)cc1 | 4 |
| Cc1ccc(-c2noc(-c3cccc(Br)c3)n2)cc1 | 4 |
| Brc1ccccc1-c1nc(-c2ccncc2)no1 | 0 (active) |
| COc1cccc(-c2noc(COc3cc(C)ccc3C)n2)c1 | 4 |
| Clc1ccccc1-c1noc(-c2ccncc2)n1 | 4 |
| CC(Oc1ccccc1)c1nc(-c2cccnc2)no1 (configuration not stated) | 4 |
| CC(C)C(=O)Nc1ccccc1-c1nc(-c2cccnc2)no1 | 0 (active) |
| Clc1ccc(-c2noc(-c3ccccc3Br)n2)cc1 | 3 |
| COc1ccc(Br)cc1-c1noc(-c2ccncc2)n1 | 4 |
| CCc1nnc(NC(=O)CSc2nnc(-c3ccc(Cl)cc3Cl)o2)s1 | 4 |
| CCCOc1ccc(-c2ccc(-c3nc(-c4cccnc4)no3)cc2)cc1 | 4 |
| Brc1ccc(CSc2nnc(-c3cccnc3)o2)cc1 | 4 |
| COc1cccc(-c2noc(-c3cc(C)ccc3C)n2)c1 | 4 |
| Fc1ccc(CSc2nnc(-c3ccccn3)o2)cc1 | 4 |
| COc1cccc(-c2noc(COc3ccc4ccccc4c3)n2)c1 | 4 |
| O=C(CSc1nnc(-c2ccccc2)o1)Nc1cccc(C(F)(F)F)c1 | 4 |
| COc1nc(C)ccc1-c1noc(-c2ccc(Cl)cc2)n1 | 4 |
| Cc1ccccc1-c1nc(-c2ccc(Cl)cc2)no1 | 0 (active) |
| CC(Oc1ccccc1)c1nc(-c2ccccn2)no1 (configuration not stated) | 4 |
| Cc1ccc(OCc2nc(-c3ccccc3Cl)no2)c(C)c1 | 4 |
| COc1cccc(OCc2nc(-c3cccc(Br)c3)no2)c1 | 4 |
| Brc1ccc(-c2noc(-c3ccco3)n2)o1 | 4 |
| CCCCSc1nnc(-c2ccc(Br)cc2)o1 | 0 (active) |
| COc1ccc(CC(=O)Nc2ccc(-c3noc(-c4ccc(F)cc4)n3)cc2)cc1 | 4 |
| O=C(CSc1nnc(-c2ccccc2)o1)Nc1ccc2ccccc2c1 | 4 |

Source: the supplement of paper PMC11219838
